Experimental data published in PubChem BioAssay (NCI).
The panel holds about 79,000 compounds, 15% with a hit somewhere; the sample as a whole holds those more often. Unmarked numbers belong to inactive results. The source made the active and inactive calls. No stated cut-off is given here; in the data, active means growth inhibition above about 70%; inactive means the rest.

Test: NCI Yeast Anticancer Drug Screen. Data for the rad50 strain (AID 155);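 further: 0% = growth of vehicle-only cultures of the same strain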
Settings: S. cerevisiae rad50 strain growth inhibition, active compounds read high
Description: Growth inhibition of yeast strains with defined genetic alterations is measured as a screen for potential anti-cancer activity. Selected strains with alterations in DNA damage repair or cell cycle control were exposed to compounds and growth inhibition was measured relative to vehicle treated controls. The strain used in this assay is rad50

[1] = at 5.0 µM (retest, dose inferred, filed as 0.5)
[2] = at 50.0 µM (retest, dose inferred, filed as 5.0)

| SMILES | growth inhibition [1] | growth inhibition [2] | growth inhibition (at 50.0 µM) |
| --- | --- | --- | --- |
| COc1ccc(OC(C)=O)c2c1CCC=CC2=O | 14% | 93% (active) | 41.9% |
| CCOC(=O)C(F)C(Br)C(=O)OCC (configuration not stated) | 22% | 98% (active) | 90.5% (active) |
| COC(=O)c1ccccc1CC(Cc1ccc2c(c1)CCC2)C(=O)OC (configuration not stated) | 20% | 27% | 35% |
| CN(C)CC(CN1CCCC1)C(=O)c1ccccc1 (configuration not stated) | 13% | 24% | 56.6% |
| N#CSC#CCCC#CSC#N | 52% | 57% | 92.5% (active) |
| O=C(Nc1ccc(Cl)c(Cl)c1Cl)Oc1c(Cl)c(Cl)c(Cl)c(Cl)c1Cl | 25% | 97% (active) | 99.5% (active) |
| COc1ccc(/C(Cl)=C(/c2ccc(O)cc2)c2ccc(OCCN(C)C)cc2)cc1 | 40% | 40% | 91.8% (active) |
| FC(F)(F)c1ccc(Nc2ccc(C(F)(F)F)cc2)cc1 | 9% | 100% (active) | 99.6% (active) |
| COC(=O)C1C2CC3c4[nH]c5cc(OC)c(Br)cc5c4CCN3CC2CC(OC(=O)c2cc(OC)c(OC)c(OC)c2)C1OC (configuration not stated) | -4% | 91% (active) | 89.7% (active) |
| CC12C(=O)OC(=O)C1C1c3ccccc3C2c2ccccc21 (configuration not stated) | 71% (active) | 99% (active) | 89.7% (active) |
| CCCCSc1nc2c([nH]1)c(=S)n(C)c(=S)n2C | 2% | 80% (active) | 63.5% |
| Cc1cccc2c1Oc1ccccc1C2N1C(=O)/C(=C/c2cccs2)SC1=S (configuration not stated) | 1% | 12% | 51.8% |
| COc1ccc(CCCC(=O)O)c2c(OC)cccc12 | 14% | 58% | 80.8% (active) |
| CC(=O)Nc1c([N+](=O)[O-])cc2c3c(cccc13)C=C2 | 3% | 77% (active) | 24.8% |
